According to the antibiotic and cytotoxicity screens of Wong et al. (2023):
Out of some 39,000 compounds screened, about 3,300 (8.5%) were called active. Only a selection was taken, and actives are over-represented in it overall.

Test system: HepG2
Assay: cytotoxicity call (relative viability < 0.9)
Conditions: 10 µM

| Compound | cytotoxicity call |
| --- | --- |
| C[C@@H]1CN([C@H](C)CO)C(=O)c2cccc(NS(=O)(=O)c3cccs3)c2O[C@H]1CN(C)C(=O)Nc1cccc2ccccc12 | inactive |
| C[C@H](CO)N1C[C@H](C)[C@@H](CN(C)C(=O)NC2CCCCC2)OCCCC[C@H](C)Oc2ccc(NS(=O)(=O)c3ccc(F)cc3)cc2C1=O | inactive |
| O=C(O)Cn1nc2ccccc2n1 | inactive |
| COc1ccc(CN(C)C[C@H]2OCCCC[C@@H](C)Oc3ccc(NC(=O)Nc4cccc5ccccc45)cc3C(=O)N([C@H](C)CO)C[C@@H]2C)cc1 | active |
| CCCCNc1ccc(C(=O)OCCN(C)C)cc1.Cl | active |
| CC1(C)OC(=O)C2(C(=O)O1)[C@@H](c1ccc(-c3cccc(Br)c3)cc1)CC(=O)C[C@H]2c1ccccc1 | inactive |
| COc1ccc(CN(C)C[C@H]2OCCCC[C@@H](C)Oc3ccc(NC(=O)Nc4cccc5ccccc45)cc3C(=O)N([C@@H](C)CO)C[C@@H]2C)cc1 | inactive |
| N#CC(=Cc1ccc(O)c(O)c1)C(N)=O | inactive |
| NNc1ccc2nncn2n1 | inactive |
| CCc1nc2c(OCC(=O)c3ccc(Cl)cc3Cl)cccn2c1N(C)C(=O)COc1ccccc1 | active |
| COc1cc(S(=O)(=O)NCCN2CCN(S(=O)(=O)c3cc(OC)c(Cl)cc3OC)CC2)c(OC)cc1Cl | inactive |
| C[C@@H]1CN([C@H](C)CO)C(=O)c2cc(NC(=O)c3ccccc3)ccc2O[C@@H](C)CCCCO[C@@H]1CN(C)Cc1ccc(C(F)(F)F)cc1 | inactive |
| Cc1ccc(OC(=O)N(C)C[C@H]2OCc3ccccc3-c3ccccc3C(=O)N([C@H](C)CO)C[C@H]2C)cc1 | inactive |
| C[C@@H]1CN([C@@H](C)CO)C(=O)Cc2cc(NC(=O)CCC(F)(F)F)ccc2O[C@H]1CN(C)Cc1ccc(C(F)(F)F)cc1 | inactive |
| C[C@@H]1CN([C@H](C)CO)C(=O)Cc2cc(NC(=O)Nc3ccc(C(F)(F)F)cc3)ccc2O[C@H]1CN(C)C(=O)Nc1ccc(C(F)(F)F)cc1 | inactive |
| C[C@@H]1CCCCO[C@@H](CN(C)S(=O)(=O)c2ccc(Cl)cc2)[C@H](C)CN([C@@H](C)CO)C(=O)c2cc(NS(=O)(=O)c3ccc(Cl)cc3)ccc2O1 | inactive |
| COc1cc2nc(N3CCCN(Cc4ccccc4)CC3)nc(Nc3ccc(F)c(Cl)c3)c2cc1OC | active |
| C[C@@H]1CN([C@H](C)CO)C(=O)c2cc(NC(=O)Nc3ccc4c(c3)OCO4)ccc2O[C@@H](C)CCCCO[C@H]1CN(C)Cc1ccc(Cl)c(Cl)c1 | active |
| CO[C@@H]1CN(C)C(=O)c2cc(NC(=O)NC(C)C)ccc2OC[C@@H](C)N(Cc2ccc(-c3ccccn3)cc2)C[C@@H]1C | inactive |
| C[C@H](CO)N1C[C@H](C)[C@@H](CN(C)C(=O)NC2CCCCC2)Oc2c(NC(=O)c3cnccn3)cccc2C1=O | inactive |
| C[C@H](CO)N1C[C@H](C)[C@@H](CN(C)Cc2ccc(Cl)c(Cl)c2)OCCCC[C@H](C)Oc2ccc(NC(=O)Nc3ccc4c(c3)OCO4)cc2C1=O | inactive |
| CCC(C)C1NC(=O)C(CCNCS(=O)(=O)[O-])NC(=O)C(NC(=O)C(CCNCS(=O)(=O)[O-])NC(=O)C(NC(=O)C(CCNCS(=O)(=O)[O-])NC(=O)CCCCC(C)C)C(C)O)CCNC(=O)C(C(C)O)NC(=O)C(CCNCS(=O)(=O)[O-])NC(=O)C(CCNCS(=O)(=O)[O-])NC(=O)C(C(C)CC)NC1=O.[Na+].[Na+].[Na+].[Na+].[Na+] (stereo unspecified) | active |

| Compound | cytotoxicity call |
| --- | --- |
| Nc1nc(/C(=N/O)C(=O)N[C@@H]2C(=O)N3C(C(=O)O)=C(/C=C4\CCN([C@@H]5CCNC5)C4=O)CS[C@H]23)ns1 | inactive |
| CN[C@H]1CN(c2ccc3c(=O)c(C(=O)O)cn(-c4nccs4)c3n2)C[C@@H]1OC | inactive |
| CC(C)n1c(C=CC(O)CC(O)CC(=O)[O-])c(-c2ccc(F)cc2)c2ccccc21.[Na+] (stereo unspecified) | active |
| CNCCC(Oc1ccc(C(F)(F)F)cc1)c1ccccc1.Cl (stereo unspecified) | active |
| Cc1ccc(S(=O)(=O)N(C)C[C@H]2Oc3c(NC(=O)C4CCOCC4)cccc3C(=O)N([C@H](C)CO)C[C@H]2C)cc1 | inactive |
| Cc1noc(C)c1S(=O)(=O)N(C)C[C@@H]1Oc2c(NS(=O)(=O)c3cn(C)cn3)cccc2C(=O)N([C@H](C)CO)C[C@@H]1C | inactive |
| C[C@@H]1CN([C@H](C)CO)C(=O)Cc2cc(NC(=O)Cn3cnnn3)ccc2O[C@H]1CN(C)Cc1ccc(Oc2ccccc2)cc1 | inactive |
| CC(C)NC(=O)Nc1ccc2c(c1)C(=O)N([C@@H](C)CO)C[C@H](C)[C@@H](CN(C)Cc1ccc(-c3ccccc3)cc1)O2 | inactive |
| COc1ccc(NC(=O)N(C)C[C@H]2Oc3c(NC(=O)c4cnccn4)cccc3C(=O)N([C@H](C)CO)C[C@@H]2C)cc1 | inactive |
| C=CC(=O)Nc1cccc([C@@H](CCc2ccc(OC)c(OC)c2)OC(=O)[C@@H]2CCCCN2C(=O)C(=O)C(C)(C)CC)c1 | inactive |
| C[C@H]1CN([C@@H](C)CO)C(=O)Cc2cc(NC(=O)CCC(F)(F)F)ccc2O[C@@H]1CN(C)Cc1ccc(Cl)c(Cl)c1 | inactive |
| COc1ccc([Si](C)(C)[C@@H]2[C@@H](CCn3cc([C@H](O)c4ccccc4)nn3)O[C@]3(C(=O)N(c4ccccc4)c4ccccc43)[C@H]2C)cc1 | inactive |
| Cc1noc(C)c1S(=O)(=O)Nc1ccc2c(c1)CC(=O)N([C@@H](C)CO)C[C@H](C)[C@H](CN(C)Cc1ccc3c(c1)OCO3)O2 | inactive |
| C[C@@H]1CCCCO[C@H](CN(C)Cc2ccc(C(F)(F)F)cc2)[C@@H](C)CN([C@H](C)CO)C(=O)c2cc(NC(=O)c3ccccc3)ccc2O1 | inactive |
| COc1ccc(CNC(=O)N(C)C[C@@H]2OCc3ccccc3-c3c(n(C)c4ccccc34)C(=O)N([C@@H](C)CO)C[C@@H]2C)cc1 | inactive |
| COc1nc(N)nc2c1ncn2[C@@H]1O[C@H](CO)[C@@H](O)[C@@H]1O | inactive |
| CC(C)NC(=O)N[C@H]1C=C[C@@H](CC(=O)NCCCN(C)C)O[C@@H]1CO | inactive |
| C[C@H]1CN([C@@H](C)CO)S(=O)(=O)c2ccc(-c3cccnc3)cc2O[C@@H]1CN(C)C(=O)NC1CCCCC1 | inactive |
| COc1ccc(S(=O)(=O)Nc2ccc3c(c2)C(=O)N([C@@H](C)CO)C[C@@H](C)[C@@H](CN(C)Cc2ccc(C(F)(F)F)cc2)OCCCC[C@H](C)O3)cc1 | inactive |
| C[C@@H]1CN([C@@H](C)CO)C(=O)c2cc(NC(=O)CCCCCC(=O)Nc3ccccc3N)ccc2O[C@@H](C)CCCCO[C@@H]1CN(C)CC1CCCCC1 | inactive |
| C[C@@H]1CN([C@@H](C)CO)C(=O)c2cc(NC(=O)Nc3cccc4ccccc34)ccc2O[C@H]1CN(C)S(=O)(=O)c1ccc(Cl)cc1 | inactive |
| C[C@@H]1CN([C@@H](C)CO)C(=O)c2cc(NC(=O)Nc3ccc(F)cc3)ccc2O[C@@H](C)CCCCO[C@H]1CN(C)Cc1ccc(C(F)(F)F)cc1 | active |

| Compound | cytotoxicity call |
| --- | --- |
| C[C@@H]1CN([C@@H](C)CO)C(=O)c2cc(NC(=O)Nc3ccc(F)cc3)ccc2O[C@@H](C)CCCCO[C@H]1CN(C)S(=O)(=O)c1cccs1 | active |
| O=c1c(O)cc([C@H]2Oc3cc(O)cc(O)c3C[C@H]2O)c2cc([C@H]3Oc4cc(O)cc(O)c4C[C@H]3O)cc(O)c(O)c1-2 | inactive |
| C[C@@H]1CCCCO[C@H](CN(C)Cc2ccc(C(=O)O)cc2)[C@@H](C)CN([C@@H](C)CO)C(=O)c2cc(NC(=O)Cc3ccccc3)ccc2O1 | inactive |
| N#C/C(=C\c1cccs1)c1csc2ccc(Cl)cc12 | inactive |
| CC(C)NC(=O)Nc1ccc2c(c1)C(=O)N([C@@H](C)CO)C[C@H](C)[C@@H](CN(C)S(=O)(=O)c1ccc(F)cc1)O2 | inactive |
| C[C@H](CO)N1C[C@H](C)[C@H](CN(C)Cc2ccc(Oc3ccccc3)cc2)Oc2c(NC(=O)C3CCCCC3)cccc2C1=O | inactive |
| CCCCCc1ccccn1 | inactive |
| C[C@H](CO)N1C[C@H](C)[C@@H](CN(C)S(=O)(=O)c2cn(C)cn2)Oc2c(NC(=O)Cc3ccccc3)cccc2C1=O | inactive |
| C=C[C@](C)(O)CCC=C(C)C | inactive |
| C[C@@H]1CN([C@H](C)CO)C(=O)Cc2cc(NC(=O)c3ccncc3)ccc2O[C@H]1CN(C)Cc1ccc(Oc2ccccc2)cc1 | inactive |
| C[C@@H]1CCCCO[C@H](CN(C)C(=O)Nc2ccc(C(F)(F)F)cc2)[C@H](C)CN([C@H](C)CO)C(=O)c2cc(NS(=O)(=O)c3ccc(Cl)cc3)ccc2O1 | active |
| C[C@H](CO)N1C[C@H](C)[C@H](CN(C)C(=O)Nc2ccc(C(F)(F)F)cc2)Oc2ncc(-c3ccc(C#N)cc3)cc2C1=O | inactive |
| C[C@H]1CN([C@@H](C)CO)C(=O)Cc2cc(NC(=O)Nc3ccc(C(F)(F)F)cc3)ccc2O[C@H]1CN(C)S(C)(=O)=O | inactive |
| C[C@@H]1CCCCO[C@H](CN(C)S(=O)(=O)c2ccccc2)[C@H](C)CN([C@H](C)CO)C(=O)c2cc(NS(C)(=O)=O)ccc2O1 | inactive |
| COc1ccc(CN(C)C[C@H]2OCCCC[C@@H](C)Oc3ccc(NS(=O)(=O)c4ccc(Cl)cc4)cc3C(=O)N([C@@H](C)CO)C[C@H]2C)cc1 | active |
| C[C@H]1CN([C@@H](C)CO)C(=O)c2cc(NS(C)(=O)=O)ccc2O[C@@H]1CN(C)S(=O)(=O)c1ccccc1 | inactive |
| CC(=O)NCCCC[C@@H]1NC(=O)[C@@H]2C[C@H](C(=O)NCCCC[N+](C)(C)C)[C@H](c3cccc(OCCO)c3)N2C1=O | active |
| COC(=O)[C@@H](NC(=O)Cn1cc(C(=O)NO)nn1)c1ccccc1 | active |
| Cc1noc(C)c1NC(=O)N(C)C[C@@H]1Oc2ccc(NS(=O)(=O)c3ccccc3)cc2C(=O)N([C@H](C)CO)C[C@@H]1C | inactive |
| C[C@@H]1CN([C@H](C)CO)C(=O)Cc2cc(NC(=O)CCC(F)(F)F)ccc2O[C@@H]1CN(C)Cc1ccc(-c2ccccc2)cc1 | active |
| Cc1ccc(Oc2ccc(CN)cc2)cc1 | active |
| Cc1noc(C)c1NC(=O)Nc1ccc2c(c1)C(=O)N([C@@H](C)CO)C[C@@H](C)[C@@H](CN(C)C(=O)Nc1ccc(C(F)(F)F)cc1)OCCCC[C@@H](C)O2 | inactive |
